PubChem BioAssay (EPA / NIEHS)
Results filed as inconclusive are left out. Active and inactive are the calls of the source. How the source made its calls: active means hit-call score of the fitted dose curve at least 0.9, where 1 is the maximum; inconclusive means response in the unintended direction; inactive means score below 0.9.

What was measured:
[1] = ACEA_ER_AUC_viability: ACEA Biosciences xCELLigence Real-Time Cell Analysis on Estrogen Receptor Agonism for Viability (AID 2283782);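 further: continuous compound exposure with impedance area under curve over 80 h; hit means loss of impedance signal meaning reduced cell growth or viability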
Summary of the method: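 T-47D; phenol red-free RPMI1640 + 10% CS-FBS; 8 conc., 1:4 serial, max 100 uM final, ≤0.5% DMSO; n = 2; continuous exposure; impedance monitored to 80 h post-dose; AUC vs DMSO.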

AR (gene 367) = AR (gene 367) (UniProt P10275); test: ACEA_AR_agonist_80hr: ACEA Biosciences xCELLigence Real-Time Cell Analysis on Androgen Receptor Agonism for Proliferation (AID 2283783);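 further: hits increase impedance growth signal above DMSO baseline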
AR (gene 367), sequence (P10275 whole entry, looked up): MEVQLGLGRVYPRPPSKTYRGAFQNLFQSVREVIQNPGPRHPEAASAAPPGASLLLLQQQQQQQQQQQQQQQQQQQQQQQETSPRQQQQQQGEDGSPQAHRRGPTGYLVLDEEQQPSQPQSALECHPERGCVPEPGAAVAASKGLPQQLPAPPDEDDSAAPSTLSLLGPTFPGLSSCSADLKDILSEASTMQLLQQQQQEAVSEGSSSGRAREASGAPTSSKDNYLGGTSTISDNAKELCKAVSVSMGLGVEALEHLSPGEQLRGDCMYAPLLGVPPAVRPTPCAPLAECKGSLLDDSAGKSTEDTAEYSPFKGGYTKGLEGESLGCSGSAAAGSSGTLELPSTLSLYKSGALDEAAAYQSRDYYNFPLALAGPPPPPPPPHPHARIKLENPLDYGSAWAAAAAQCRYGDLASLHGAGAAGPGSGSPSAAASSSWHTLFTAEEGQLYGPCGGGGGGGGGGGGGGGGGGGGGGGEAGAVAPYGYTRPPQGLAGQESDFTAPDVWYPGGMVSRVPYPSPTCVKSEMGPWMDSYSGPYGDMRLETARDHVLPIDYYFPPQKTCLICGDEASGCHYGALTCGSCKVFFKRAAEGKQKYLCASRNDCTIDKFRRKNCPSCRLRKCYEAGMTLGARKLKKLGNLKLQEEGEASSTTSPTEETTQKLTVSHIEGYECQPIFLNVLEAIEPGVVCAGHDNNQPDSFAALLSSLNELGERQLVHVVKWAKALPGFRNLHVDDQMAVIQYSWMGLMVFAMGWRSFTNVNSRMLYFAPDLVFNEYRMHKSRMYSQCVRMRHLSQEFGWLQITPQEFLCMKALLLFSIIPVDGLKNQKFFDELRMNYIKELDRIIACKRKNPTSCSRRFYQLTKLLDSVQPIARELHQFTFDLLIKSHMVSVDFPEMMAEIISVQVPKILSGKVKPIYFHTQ
Summary of the method: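 Androgen-driven proliferation in 22Rv1 cells is tracked as electrical impedance, taken 80 h after continuous exposure to compound (eight concentrations, 1:4 steps, maximum 100 uM final). Activity is fitted in the positive direction with DMSO as baseline.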

## O=P(O)(O)Oc1ccccc1
[1]
  AC50: 50 µM (active)

## NC(=O)NNC(N)=O
[1]
  outcome: inactive

## CCN(Cc1cccc(S(=O)(=O)O)c1)c1ccc(C(=C2C=CC(=[N+](CC)Cc3cccc(S(=O)(=O)[O-])c3)C=C2)c2ccccc2)cc1
[1]
  outcome: inactive

## CCCCCCCCCCCCCCCC(=O)OCC
[1]
  outcome: inactive

## COC(=O)c1sccc1S(N)(=O)=O
[1]
  outcome: inactive

## C[Si](C)(CCCN)O[Si](C)(C)CCCN
[1]
  AC50: 55.9 µM (active)

## CCCCCCCC(C)=O
[1]
  outcome: inactive

## CC=CCO
[1]
  outcome: inactive

## C=C(C)c1cccc(C(C)(C)N=C=O)c1
[1]
  outcome: inactive

## CCCCCC(C)O (stereo not drawn)
[1]
  outcome: inactive

## CCCCCCCCC(=O)OCC
[1]
  AC50: 50 µM (active)

## CC/C=C\CCOC(=O)CCCCC
[1]
  outcome: inactive

## Cc1c(C)c([N+](=O)[O-])c(C(C)(C)C)c([N+](=O)[O-])c1C
[1]
  outcome: inactive

## CC(C)=CC1CC(C)CCO1 (stereo not drawn)
[1]
  outcome: inactive

## CCc1c(C(=O)O)c(=O)cnn1-c1ccc(Cl)cc1
[1]
  AC50: 31.4 µM (active)

## COCCOCCOCCOCCOC
[1]
  outcome: inactive

## Nc1ncn([C@@H]2O[C@H](CO)[C@@H](O)[C@H]2O)c(=O)n1
[1]
  AC50: 3.22 µM (active)

## CC(CC=O)CCCC(C)(C)O (stereo not drawn)
AR (gene 367)
  outcome: inactive
